Activity calls are given as the source filed them. Rule for the calls: active = hit-call score of the fitted dose curve at least 0.9, where 1 is the maximum; inactive = score below 0.9.
Tests used:
[1] = read-out: Transforming growth factor beta 1 (TGFb1), TGFB1 (gene 7040); assay: BSK_KF3CT_TGFb1: BioMAP Diversity Plus: KF3CT Assay for Transforming growth factor beta 1 (TGFb1) Biomarker Activity (AID 2283072); details: primary human keratinocytes with fibroblasts; actives raise or lower the signal
How it was run: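 Primary human skin cells (keratinocytes, foreskin fibroblasts) were co-cultured, exposed to test chemical and sampled at 24 h. TGF-b1 levels were measured by ELISA and fitted bidirectionally relative to DMSO.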

[2] = read-out: C-C motif chemokine 2 (Homo sapiens) (UniProt P13500); assay: BSK_KF3CT_MCP1: BioMAP Diversity Plus: KF3CT Assay for Monocyte Chemoattractant Protein 1 (MCP1/CCL2) Biomarker Activity (AID 2283073); details: primary human keratinocytes with fibroblasts; actives raise or lower the signal
How it was run: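 Human keratinocyte–foreskin fibroblast co-culture; MCP-1 measured by ELISA 24 h after dosing. Bidirectional fit vs DMSO; cytotoxicity tracked by SRB total protein in parallel cultures.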

[3] = read-out: Matrix Metallopeptidase 9 (MMP9), MMP9 (gene 4318); assay: BSK_KF3CT_MMP9: BioMAP Diversity Plus: KF3CT Assay for Matrix Metallopeptidase 9 (MMP9) Biomarker Activity (AID 2283074); details: primary human keratinocytes with fibroblasts; actives raise or lower the signal
How it was run: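 Human keratinocyte/foreskin fibroblast co-culture; compound added; 24 h; MMP-9 by ELISA; bidirectional fit vs DMSO baseline.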

[4] = read-out: urokinase plasminogen activator (uPA), PLAU (gene 5328); assay: BSK_KF3CT_uPA: BioMAP Diversity Plus: KF3CT Assay for urokinase plasminogen activator (uPA) Biomarker Activity (AID 2283075); details: primary human keratinocytes with fibroblasts; actives raise or lower the signal
How it was run: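 ELISA readout of uPA, analyzed for signal gain or loss relative to DMSO, from a human primary keratinocyte–foreskin fibroblast co-culture measured 24 h after chemical treatment.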

CD40, CD40 (gene 958) [5] = assay: BSK_LPS_CD40: BioMAP Diversity Plus: LPS Assay for CD40 Biomarker Activity (AID 2283076); details: primary human HUVEC with PBMC; actives raise or lower the signal
How it was run: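 HUVEC plus PBMC co-culture stimulated with LPS; CD40 quantified by ELISA 24 h after compound dosing. Fitting was bidirectional relative to DMSO. SRB staining of parallel cultures flagged overt cytotoxicity.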

[6] = read-out: E-selectin (Homo sapiens) (UniProt P16581); assay: BSK_LPS_Eselectin: BioMAP Diversity Plus: LPS Assay for Eselectin Biomarker Activity (AID 2283077); details: primary human HUVEC with PBMC; actives raise or lower the signal
How it was run: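 Human umbilical vein endothelial cells co-cultured with PBMC under LPS stimulation; cell-surface E-selectin measured by ELISA 24 h after dosing. Change in either direction versus DMSO, with SRB total-protein staining in parallel cultures for cytotoxicity.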

[7] = read-out: Interleukin-8 (IL8), CXCL8 (gene 3576); assay: BSK_LPS_IL8: BioMAP Diversity Plus: LPS Assay for Interleukin-8 (IL8) Biomarker Activity (AID 2283078); details: primary human HUVEC with PBMC; actives raise or lower the signal
How it was run: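 Human umbilical vein endothelial cells co-cultured with PBMC, LPS-stimulated, exposed to compound for 24 h. IL-8 quantified by ELISA; fitted in both directions against DMSO, with SRB total-protein staining of parallel cultures for cytotoxicity.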

[8] = BSK_LPS_SRB: Viability Assessment in the BioMAP Diversity Plus: LPS Assay (AID 2283079); details: primary human HUVEC with PBMC;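 note: total protein by sulforhodamine B absorbance as a cytotoxicity measure; measured one day after compound addition; fitted in both directions against DMSO so loss or gain of signal counts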
How it was run: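 Co-culture of human umbilical vein endothelial cells and PBMC, read 24 h after dosing. Total protein by 0.1% SRB staining after 10% TCA fixation, absorbance at 560 nm; bidirectional fit against DMSO.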

[9] = read-out: Interleukin-1 alpha (IL1a), IL1A (gene 3552); assay: BSK_LPS_IL1a: BioMAP Diversity Plus: LPS Assay for Interleukin-1 alpha (IL1a) Biomarker Activity (AID 2283080); details: primary human HUVEC with PBMC; actives raise or lower the signal
How it was run: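 Human umbilical vein endothelial cells co-cultured with PBMC and stimulated with LPS; IL-1a measured by ELISA 24 h after dosing. Bidirectional fitting against DMSO; cytotoxicity checked by SRB staining in parallel cultures.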

[10] = read-out: Monocyte Chemoattractant Protein-1 (MCP1), CCL2 (gene 6347); assay: BSK_LPS_MCP1: BioMAP Diversity Plus: LPS Assay for Monocyte Chemoattractant Protein-1 (MCP1) Biomarker Activity (AID 2283081); details: primary human HUVEC with PBMC; actives raise or lower the signal;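 for AC50: secreted MCP-1 protein quantified by ELISA in culture supernatant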
How it was run: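 Human umbilical vein endothelial cells co-cultured with PBMC, LPS-stimulated; secreted MCP-1 measured by ELISA 24 h after compound addition. Bidirectional curve fitting against DMSO baseline; SRB total-protein staining in parallel cultures for cytotoxicity.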

[11] = BSK_LPS_PGE2: BioMAP Diversity Plus: LPS Assay for Prostaglandin E2 (PGE2) Biomarker Activity (AID 2283082); details: primary human HUVEC with PBMC; actives raise or lower the signal
How it was run: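 LPS-activated HUVEC/PBMC co-culture; cmpd dosed, 24 h; PGE2 by ELISA; bidirectional fit vs DMSO; SRB (0.1%, TCA-fixed, 560 nm) in parallel plates for overt cytotox.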

[12] = read-out: Macrophage colony-stimulating factor (MCSF), CSF1 (gene 1435); assay: BSK_LPS_MCSF: BioMAP Diversity Plus: LPS Assay for Macrophage colony-stimulating factor (MCSF) Biomarker Activity (AID 2283083); details: primary human HUVEC with PBMC; actives raise or lower the signal
How it was run: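 HUVEC–PBMC co-culture, M-CSF measured by ELISA 24 h after chemical dosing. Fitted in both directions relative to DMSO as negative control; overt cytotoxicity assessed by SRB total-protein staining in parallel cultures.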

[13] = read-out: Tissue Factor, F3 (gene 2152); assay: BSK_LPS_TissueFactor: BioMAP Diversity Plus: LPS Assay for Tissue Factor Biomarker Activity (AID 2283084); details: primary human HUVEC with PBMC; actives raise or lower the signal
How it was run: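 Human umbilical vein endothelial cells co-cultured with PBMC were dosed with compound. Cell-surface CD142 was measured by ELISA 24 h later. Activity was fitted bidirectionally against DMSO, with SRB total-protein staining in parallel cultures for cytotoxicity.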

[14] = read-out: Tumor necrosis factor (Homo sapiens) (UniProt P01375); assay: BSK_LPS_TNFa: BioMAP Diversity Plus: LPS Assay for Tumour Necrosis Factor alpha (TNFa) Biomarker Activity (AID 2283085); details: primary human HUVEC with PBMC; actives raise or lower the signal
How it was run: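 Read-out is ELISA of TNFa in primary human endothelial cell–PBMC co-cultures at 24 h after compound. Activity in either direction was fitted against DMSO.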

CD38, CD38 (gene 952) = assay: BSK_SAg_CD38: BioMAP Diversity Plus: SAg Assay for CD38 Biomarker Activity (AID 2283087); details: primary human HUVEC with PBMC; actives raise or lower the signal
How it was run: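 Human HUVEC plus PBMC co-culture stimulated with superantigen; CD38 measured by ELISA 24 h after chemical dosing. Fluorescence read-out, bidirectional fit against DMSO; cytotoxicity tracked in parallel by SRB and Alamar Blue.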

CD40, CD40 (gene 958) [15] = assay: BSK_SAg_CD40: BioMAP Diversity Plus: SAg Assay for CD40 Biomarker Activity (AID 2283088); details: primary human HUVEC with PBMC; actives raise or lower the signal
How it was run: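 HUVEC plus PBMC co-culture, superantigen-activated, with CD40 read by ELISA 24 h after dosing. Curves fitted in both directions against DMSO. Overt cytotoxicity checked by parallel SRB total-protein staining.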

CD69, CD69 (gene 969) = assay: BSK_SAg_CD69: BioMAP Diversity Plus: SAg Assay for CD69 Biomarker Activity (AID 2283089); details: primary human HUVEC with PBMC; actives raise or lower the signal
How it was run: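 HUVEC co-cultured with PBMC were dosed with chemical, and CD69 was measured by ELISA with fluorescence read-out 24 h later. Bidirectional curve fitting used DMSO as negative control and activity baseline.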

[16] = read-out: Monocyte Chemoattractant Protein-1 (MCP1), CCL2 (gene 6347); assay: BSK_SAg_MCP1: BioMAP Diversity Plus: SAg Assay for Monocyte Chemoattractant Protein-1 (MCP1) Biomarker Activity (AID 2283090); details: primary human HUVEC with PBMC; actives raise or lower the signal
How it was run: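 MCP-1 levels in the endothelial–PBMC SAg co-culture were quantified by ELISA at 24 h post-dosing; both increases and decreases versus DMSO scored. Cytotoxicity monitored by SRB total protein in parallel cultures.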

[17] = read-out: E-selectin (Homo sapiens) (UniProt P16581); assay: BSK_SAg_Eselectin: BioMAP Diversity Plus: SAg Assay for Eselectin Biomarker Activity (AID 2283091); details: primary human HUVEC with PBMC; actives raise or lower the signal
How it was run: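 Human umbilical vein endothelial cells co-cultured with peripheral blood mononuclear cells, SAg system. E-selectin is measured by ELISA 24 h after dosing and fitted bidirectionally against DMSO. Cytotoxicity is checked by SRB staining of parallel cultures.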

[18] = read-out: Vascular cell adhesion molecule 1 (VCAM1), VCAM1 (gene 7412); assay: BSK_LPS_VCAM1: BioMAP Diversity Plus: LPS Assay for Vascular cell adhesion molecule 1 (VCAM1) Biomarker Activity (AID 2283086); details: primary human HUVEC with PBMC; actives raise or lower the signal
How it was run: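 HUVEC + PBMC co-culture, LPS system; compound 24 h; VCAM-1 by ELISA; bidirectional fit vs DMSO control; parallel SRB (0.1%, TCA-fixed, 560 nm) for cytotoxicity.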

Measured: AC50

Sequence of Tumor necrosis factor (Homo sapiens) (P01375 whole entry, looked up): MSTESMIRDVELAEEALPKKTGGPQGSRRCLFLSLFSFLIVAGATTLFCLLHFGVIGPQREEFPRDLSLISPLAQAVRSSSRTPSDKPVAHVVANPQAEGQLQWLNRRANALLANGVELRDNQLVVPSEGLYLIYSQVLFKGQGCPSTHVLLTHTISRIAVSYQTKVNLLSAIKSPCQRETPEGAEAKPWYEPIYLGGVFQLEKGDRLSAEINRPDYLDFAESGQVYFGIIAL
Sequence of E-selectin (Homo sapiens) (P16581 whole entry, looked up): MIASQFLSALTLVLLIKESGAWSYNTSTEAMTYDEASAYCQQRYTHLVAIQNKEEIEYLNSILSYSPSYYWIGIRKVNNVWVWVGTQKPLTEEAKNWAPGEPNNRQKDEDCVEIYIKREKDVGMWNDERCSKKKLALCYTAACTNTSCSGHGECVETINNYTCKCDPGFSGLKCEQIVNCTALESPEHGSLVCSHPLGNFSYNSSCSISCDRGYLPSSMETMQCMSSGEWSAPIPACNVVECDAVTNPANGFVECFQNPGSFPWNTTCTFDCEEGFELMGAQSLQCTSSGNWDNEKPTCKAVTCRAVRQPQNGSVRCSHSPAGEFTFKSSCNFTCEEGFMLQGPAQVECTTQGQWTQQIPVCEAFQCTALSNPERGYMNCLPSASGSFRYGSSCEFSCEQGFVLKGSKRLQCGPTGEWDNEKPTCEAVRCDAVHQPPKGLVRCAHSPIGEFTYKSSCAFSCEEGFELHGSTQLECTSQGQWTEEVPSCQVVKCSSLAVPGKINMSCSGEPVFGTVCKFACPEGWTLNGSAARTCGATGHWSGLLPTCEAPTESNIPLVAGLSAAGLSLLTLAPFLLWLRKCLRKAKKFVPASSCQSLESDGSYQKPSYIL

CC(N)=O
not listed: [18]
inactive: all other assays above

CC(=O)O
not listed: [18]
inactive: all other assays above

C=CCCCCCCCCCCCC
not listed: [11]
inactive: all other assays above

CCC(C)N(C)C(=O)c1cc2ccccc2c(-c2ccccc2Cl)n1 (stereo unspecified)
not listed: [18]
inactive: all other assays above

CCCCC(CC)COP(=O)(OCC(CC)CCCC)OCC(CC)CCCC (stereo unspecified)
active: [7] 5.39 µM | [14] 5.46 µM
not listed: [11]
inactive: all other assays above

Cc1ccc(C(C)(C)C)c(O)c1
not listed: [11]
inactive: all other assays above

CC(C)OC(=O)C(C)(C)Oc1ccc(C(=O)c2ccc(Cl)cc2)cc1
active: CD40, CD40 (gene 958) [5] 29.4 µM | [7] 32 µM | [8] 27.8 µM | [10] 29.7 µM | [12] 27.3 µM | CD38, CD38 (gene 952) 16.1 µM | [16] 20 µM | [17] 33.5 µM
not listed: CD40, CD40 (gene 958) [15] | CD69, CD69 (gene 969) | [18]
inactive: all other assays above

Source: PubChem BioAssay (EPA / NIEHS)
